In article PMC7862700, “An all-to-all approach to the identification of sequence-specific readers for epigenetic DNA modifications on cytosine”:

What was measured:
Test in all cases: DAPPL (digital affinity profiling via proximity ligation, sequencing); 10 mM Tris-HCl pH 7.5, 50 mM NaCl, 1 mM DTT, 4% glycerol, room temperature, 30 min; GST-TFs on glutathione beads, 16-mer random dsDNA library, 0.1% formaldehyde crosslink after washing; high values mean tight binding
Conditions in all cases: protein: recombinant; tags: N-terminal GST; dsDNA, one strand shown
FLI1 = target: T1, FLI1 (Homo sapiens, UniProt Q01543 1-452)
T1 sequence: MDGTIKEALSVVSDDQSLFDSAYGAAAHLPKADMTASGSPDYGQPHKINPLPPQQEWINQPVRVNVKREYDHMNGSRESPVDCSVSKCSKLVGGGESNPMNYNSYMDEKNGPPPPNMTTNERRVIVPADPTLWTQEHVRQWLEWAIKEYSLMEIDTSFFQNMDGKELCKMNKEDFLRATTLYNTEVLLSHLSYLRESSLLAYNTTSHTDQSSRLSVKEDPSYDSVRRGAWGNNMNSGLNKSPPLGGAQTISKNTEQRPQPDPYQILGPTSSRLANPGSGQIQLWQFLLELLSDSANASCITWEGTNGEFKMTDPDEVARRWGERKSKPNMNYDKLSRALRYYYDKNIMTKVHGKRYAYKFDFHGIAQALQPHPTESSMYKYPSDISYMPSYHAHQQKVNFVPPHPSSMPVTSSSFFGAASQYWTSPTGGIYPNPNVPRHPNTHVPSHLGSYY
Outline: (§1)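 Human transcription factors were made in yeast as GST fusions, captured on glutathione beads and barcoded with DNA. With a tag-only sample included, the pool was incubated with 200 nmole of a random double-stranded 16-mer DNA library in Tris/NaCl/DTT/glycerol buffer at room temperature for 30 min, then crosslinked with 0.1% formaldehyde after washing, ligated by proximity, amplified and sequenced. For binding signal, each hexamer's read frequency for a factor is divided by its frequency for the tag-only sample.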

ELK1 = target: T2, ELK1 (Homo sapiens, UniProt P19419 1-428)
T2 sequence: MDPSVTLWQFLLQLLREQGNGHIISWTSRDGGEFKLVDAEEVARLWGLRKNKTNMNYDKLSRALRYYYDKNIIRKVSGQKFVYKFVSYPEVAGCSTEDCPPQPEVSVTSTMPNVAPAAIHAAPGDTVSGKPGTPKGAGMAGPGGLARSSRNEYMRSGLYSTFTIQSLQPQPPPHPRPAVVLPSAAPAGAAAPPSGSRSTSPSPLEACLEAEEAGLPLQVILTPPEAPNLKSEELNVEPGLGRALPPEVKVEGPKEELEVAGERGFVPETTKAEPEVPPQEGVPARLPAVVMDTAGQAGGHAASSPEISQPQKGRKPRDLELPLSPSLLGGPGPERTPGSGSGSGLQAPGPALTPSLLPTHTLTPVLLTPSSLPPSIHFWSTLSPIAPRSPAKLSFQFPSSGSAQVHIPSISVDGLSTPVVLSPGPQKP
Outline: as §1

GABPA = target: T3, GABPA (Homo sapiens, UniProt Q06546 1-454)
T3 sequence: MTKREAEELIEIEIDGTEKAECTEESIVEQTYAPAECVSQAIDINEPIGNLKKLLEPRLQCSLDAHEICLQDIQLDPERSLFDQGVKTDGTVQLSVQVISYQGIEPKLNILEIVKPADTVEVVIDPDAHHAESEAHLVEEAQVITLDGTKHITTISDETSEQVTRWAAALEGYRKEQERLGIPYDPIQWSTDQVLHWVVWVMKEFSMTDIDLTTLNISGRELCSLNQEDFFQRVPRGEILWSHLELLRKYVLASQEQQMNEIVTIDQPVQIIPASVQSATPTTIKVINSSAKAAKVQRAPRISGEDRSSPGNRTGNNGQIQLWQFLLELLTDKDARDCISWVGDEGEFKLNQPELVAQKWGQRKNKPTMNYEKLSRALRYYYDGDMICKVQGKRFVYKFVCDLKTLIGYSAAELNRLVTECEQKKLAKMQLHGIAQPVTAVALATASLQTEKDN
Outline: as §1

ERG = target: T4, ERG (Homo sapiens, UniProt P11308 1-479)
T4 sequence: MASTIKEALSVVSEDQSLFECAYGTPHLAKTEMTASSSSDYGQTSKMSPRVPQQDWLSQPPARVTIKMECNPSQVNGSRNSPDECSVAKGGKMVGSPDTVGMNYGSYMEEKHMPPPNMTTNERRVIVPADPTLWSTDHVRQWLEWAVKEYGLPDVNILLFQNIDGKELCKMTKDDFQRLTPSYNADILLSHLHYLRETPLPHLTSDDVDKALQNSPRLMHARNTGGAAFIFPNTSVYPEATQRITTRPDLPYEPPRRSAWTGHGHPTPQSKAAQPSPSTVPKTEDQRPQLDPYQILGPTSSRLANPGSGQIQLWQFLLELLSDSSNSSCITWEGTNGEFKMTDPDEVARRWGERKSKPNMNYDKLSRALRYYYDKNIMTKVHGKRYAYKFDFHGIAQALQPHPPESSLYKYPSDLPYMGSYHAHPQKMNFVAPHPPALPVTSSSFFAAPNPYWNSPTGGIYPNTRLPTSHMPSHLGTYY
Outline: as §1

ELF1 = ELF1 (Homo sapiens, UniProt P32519 1-619)
Chain of ELF1 (P32519 whole entry): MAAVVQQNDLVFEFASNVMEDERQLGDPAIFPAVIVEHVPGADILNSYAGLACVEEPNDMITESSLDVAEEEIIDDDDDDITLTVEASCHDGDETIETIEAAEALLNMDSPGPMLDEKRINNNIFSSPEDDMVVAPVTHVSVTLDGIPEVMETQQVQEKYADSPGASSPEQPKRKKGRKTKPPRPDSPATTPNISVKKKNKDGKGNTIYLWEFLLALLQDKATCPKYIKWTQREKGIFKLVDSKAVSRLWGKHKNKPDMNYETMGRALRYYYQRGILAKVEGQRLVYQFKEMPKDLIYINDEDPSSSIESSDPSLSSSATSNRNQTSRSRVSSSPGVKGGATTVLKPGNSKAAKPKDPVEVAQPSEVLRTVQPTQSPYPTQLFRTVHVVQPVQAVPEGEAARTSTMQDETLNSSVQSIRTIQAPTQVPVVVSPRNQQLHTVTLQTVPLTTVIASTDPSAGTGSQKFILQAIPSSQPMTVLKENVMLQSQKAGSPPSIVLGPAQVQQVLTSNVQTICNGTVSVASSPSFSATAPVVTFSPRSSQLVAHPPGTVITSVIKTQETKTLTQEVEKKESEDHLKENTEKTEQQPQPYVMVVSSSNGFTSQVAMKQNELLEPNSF
Outline: as §1

EHF = target: T5, EHF (Homo sapiens, UniProt Q9NZC4 1-300)
T5 sequence: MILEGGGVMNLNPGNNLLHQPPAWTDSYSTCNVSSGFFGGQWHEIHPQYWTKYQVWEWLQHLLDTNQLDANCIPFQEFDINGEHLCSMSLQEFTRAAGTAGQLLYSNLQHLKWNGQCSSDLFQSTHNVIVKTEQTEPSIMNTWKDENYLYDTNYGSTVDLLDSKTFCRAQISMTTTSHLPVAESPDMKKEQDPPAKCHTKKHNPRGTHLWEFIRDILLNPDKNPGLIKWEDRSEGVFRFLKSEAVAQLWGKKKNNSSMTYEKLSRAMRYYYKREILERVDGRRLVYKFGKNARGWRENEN
Outline: as §1

SPI1 = SPI1 (Homo sapiens, UniProt P17947 1-270)
Outline: as §1

SPIB = SPIB (Homo sapiens, UniProt Q01892 1-262)
Chain of SPIB (Q01892 whole entry): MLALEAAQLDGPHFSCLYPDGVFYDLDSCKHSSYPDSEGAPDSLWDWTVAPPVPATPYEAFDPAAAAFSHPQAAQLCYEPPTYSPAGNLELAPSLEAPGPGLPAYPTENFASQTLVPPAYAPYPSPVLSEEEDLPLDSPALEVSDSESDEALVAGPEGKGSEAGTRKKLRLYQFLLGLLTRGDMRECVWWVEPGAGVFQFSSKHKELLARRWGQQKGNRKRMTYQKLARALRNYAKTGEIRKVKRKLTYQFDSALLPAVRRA
Outline: as §1

ELK3 = target: T6, ELK3 (Homo sapiens, UniProt P41970 1-407)
T6 sequence: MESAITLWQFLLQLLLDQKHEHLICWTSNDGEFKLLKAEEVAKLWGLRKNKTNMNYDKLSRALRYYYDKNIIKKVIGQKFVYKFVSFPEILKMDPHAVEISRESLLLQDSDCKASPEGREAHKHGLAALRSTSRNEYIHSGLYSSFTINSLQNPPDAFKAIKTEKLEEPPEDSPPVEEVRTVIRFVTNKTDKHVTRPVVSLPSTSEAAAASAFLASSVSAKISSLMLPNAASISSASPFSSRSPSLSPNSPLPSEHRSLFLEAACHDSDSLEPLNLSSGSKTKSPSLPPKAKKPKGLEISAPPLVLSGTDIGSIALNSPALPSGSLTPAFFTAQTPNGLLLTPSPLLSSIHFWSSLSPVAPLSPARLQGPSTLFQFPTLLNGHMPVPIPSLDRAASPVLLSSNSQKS
Outline: as §1

FEV = target: T7, FEV (Homo sapiens, UniProt Q99581 1-238)
T7 sequence: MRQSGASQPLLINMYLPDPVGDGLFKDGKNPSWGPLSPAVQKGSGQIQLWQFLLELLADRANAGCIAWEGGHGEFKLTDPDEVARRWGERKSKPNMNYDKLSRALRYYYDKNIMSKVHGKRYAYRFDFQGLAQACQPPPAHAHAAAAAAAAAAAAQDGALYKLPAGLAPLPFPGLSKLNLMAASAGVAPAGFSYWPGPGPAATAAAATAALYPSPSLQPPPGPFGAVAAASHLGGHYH
Outline: as §1

ETV5 = ETV5 (Homo sapiens, UniProt P41161 1-510)
Chain of ETV5 (P41161 whole entry): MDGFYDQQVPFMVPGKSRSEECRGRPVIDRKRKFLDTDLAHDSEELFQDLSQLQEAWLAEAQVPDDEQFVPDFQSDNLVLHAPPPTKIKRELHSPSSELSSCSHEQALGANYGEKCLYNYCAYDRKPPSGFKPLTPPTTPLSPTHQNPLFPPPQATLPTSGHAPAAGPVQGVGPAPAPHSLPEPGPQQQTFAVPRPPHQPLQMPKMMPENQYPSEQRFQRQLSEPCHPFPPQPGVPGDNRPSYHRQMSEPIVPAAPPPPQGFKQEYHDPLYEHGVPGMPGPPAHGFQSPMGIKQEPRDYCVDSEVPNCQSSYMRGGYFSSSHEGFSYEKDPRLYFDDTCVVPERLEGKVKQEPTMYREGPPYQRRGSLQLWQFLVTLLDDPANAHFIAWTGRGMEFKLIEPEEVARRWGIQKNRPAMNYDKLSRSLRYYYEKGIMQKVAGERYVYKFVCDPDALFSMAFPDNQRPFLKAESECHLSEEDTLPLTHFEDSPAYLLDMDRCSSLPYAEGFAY
Outline: as §1

SPIC = target: T8, SPIC (Homo sapiens, UniProt Q8N5J4 1-248)
T8 sequence: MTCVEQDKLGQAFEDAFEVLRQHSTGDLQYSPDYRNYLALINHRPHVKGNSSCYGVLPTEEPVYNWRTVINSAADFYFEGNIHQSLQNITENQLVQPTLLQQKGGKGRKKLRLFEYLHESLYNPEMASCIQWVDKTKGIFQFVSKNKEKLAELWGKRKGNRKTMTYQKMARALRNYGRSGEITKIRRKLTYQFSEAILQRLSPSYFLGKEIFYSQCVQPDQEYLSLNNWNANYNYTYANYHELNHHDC
Outline: as §1

ELF4 = ELF4 (Homo sapiens, UniProt Q99607 1-663)
Chain of ELF4 (Q99607 whole entry): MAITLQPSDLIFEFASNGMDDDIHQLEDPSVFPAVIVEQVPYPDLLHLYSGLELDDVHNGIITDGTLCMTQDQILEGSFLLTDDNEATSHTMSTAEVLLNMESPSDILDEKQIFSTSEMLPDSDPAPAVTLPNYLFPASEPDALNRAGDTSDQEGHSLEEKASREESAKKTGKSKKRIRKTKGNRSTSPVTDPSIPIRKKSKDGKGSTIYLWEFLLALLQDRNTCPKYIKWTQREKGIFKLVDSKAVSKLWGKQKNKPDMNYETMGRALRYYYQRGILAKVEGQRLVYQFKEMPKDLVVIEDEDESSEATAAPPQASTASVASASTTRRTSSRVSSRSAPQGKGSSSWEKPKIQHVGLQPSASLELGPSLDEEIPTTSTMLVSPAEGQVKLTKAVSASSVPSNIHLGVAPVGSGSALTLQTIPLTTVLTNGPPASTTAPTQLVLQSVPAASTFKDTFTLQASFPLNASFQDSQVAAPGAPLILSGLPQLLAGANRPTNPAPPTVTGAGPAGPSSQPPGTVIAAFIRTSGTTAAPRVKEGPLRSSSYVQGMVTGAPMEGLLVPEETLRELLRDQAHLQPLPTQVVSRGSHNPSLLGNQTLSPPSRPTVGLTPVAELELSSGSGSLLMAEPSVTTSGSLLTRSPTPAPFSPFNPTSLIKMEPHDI
Outline: as §1

ELK4 = target: T9, ELK4 (Homo sapiens, UniProt P28324-2 1-405)
T9 sequence: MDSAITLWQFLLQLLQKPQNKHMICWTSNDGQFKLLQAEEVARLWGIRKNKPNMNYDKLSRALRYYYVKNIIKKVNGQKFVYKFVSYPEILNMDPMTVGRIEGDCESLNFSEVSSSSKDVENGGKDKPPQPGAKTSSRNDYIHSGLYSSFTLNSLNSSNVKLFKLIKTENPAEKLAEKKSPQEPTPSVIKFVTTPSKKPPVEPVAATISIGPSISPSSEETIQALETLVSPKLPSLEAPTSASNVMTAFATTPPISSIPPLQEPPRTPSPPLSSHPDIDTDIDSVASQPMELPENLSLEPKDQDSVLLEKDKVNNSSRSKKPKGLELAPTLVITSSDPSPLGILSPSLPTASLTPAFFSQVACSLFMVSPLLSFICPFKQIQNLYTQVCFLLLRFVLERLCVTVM
Outline: as §1

ETV2 = target: T10, ETV2 (Homo sapiens, UniProt O00321 1-342)
T10 sequence: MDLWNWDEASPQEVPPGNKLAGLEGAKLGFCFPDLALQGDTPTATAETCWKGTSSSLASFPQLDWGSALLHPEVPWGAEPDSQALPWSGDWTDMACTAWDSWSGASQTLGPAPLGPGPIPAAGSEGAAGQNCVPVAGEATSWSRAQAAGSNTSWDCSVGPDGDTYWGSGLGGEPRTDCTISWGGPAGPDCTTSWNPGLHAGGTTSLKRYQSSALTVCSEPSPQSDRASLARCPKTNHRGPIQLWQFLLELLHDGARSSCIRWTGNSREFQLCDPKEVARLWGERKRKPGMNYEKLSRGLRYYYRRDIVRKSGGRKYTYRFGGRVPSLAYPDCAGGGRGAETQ
Outline: as §1

ELF3 = target: T11, ELF3 (Homo sapiens, UniProt P78545 1-371)
T11 sequence: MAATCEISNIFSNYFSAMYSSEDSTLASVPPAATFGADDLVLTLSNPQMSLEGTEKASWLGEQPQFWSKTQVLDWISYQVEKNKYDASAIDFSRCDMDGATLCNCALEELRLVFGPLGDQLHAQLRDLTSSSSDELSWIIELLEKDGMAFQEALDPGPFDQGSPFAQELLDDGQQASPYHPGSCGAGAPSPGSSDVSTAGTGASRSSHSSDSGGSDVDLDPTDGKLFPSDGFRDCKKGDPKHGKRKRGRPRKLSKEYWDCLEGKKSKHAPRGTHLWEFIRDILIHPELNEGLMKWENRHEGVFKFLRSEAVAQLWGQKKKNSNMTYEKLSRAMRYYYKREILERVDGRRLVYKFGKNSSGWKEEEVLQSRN
Outline: as §1

CRX = CRX (Homo sapiens, UniProt O43186 1-299)
Chain of CRX (O43186 whole entry): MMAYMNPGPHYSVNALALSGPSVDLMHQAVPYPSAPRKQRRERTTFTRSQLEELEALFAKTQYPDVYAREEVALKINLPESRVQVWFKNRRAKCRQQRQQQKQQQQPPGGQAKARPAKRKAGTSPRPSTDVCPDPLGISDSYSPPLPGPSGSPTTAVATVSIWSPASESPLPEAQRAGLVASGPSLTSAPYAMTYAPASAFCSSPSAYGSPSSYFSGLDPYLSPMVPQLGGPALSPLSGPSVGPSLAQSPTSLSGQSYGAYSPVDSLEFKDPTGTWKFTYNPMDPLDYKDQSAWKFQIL
Outline: as §1

ETV1 = ETV1 (Homo sapiens, UniProt P50549 1-477)
Chain of ETV1 (P50549 whole entry): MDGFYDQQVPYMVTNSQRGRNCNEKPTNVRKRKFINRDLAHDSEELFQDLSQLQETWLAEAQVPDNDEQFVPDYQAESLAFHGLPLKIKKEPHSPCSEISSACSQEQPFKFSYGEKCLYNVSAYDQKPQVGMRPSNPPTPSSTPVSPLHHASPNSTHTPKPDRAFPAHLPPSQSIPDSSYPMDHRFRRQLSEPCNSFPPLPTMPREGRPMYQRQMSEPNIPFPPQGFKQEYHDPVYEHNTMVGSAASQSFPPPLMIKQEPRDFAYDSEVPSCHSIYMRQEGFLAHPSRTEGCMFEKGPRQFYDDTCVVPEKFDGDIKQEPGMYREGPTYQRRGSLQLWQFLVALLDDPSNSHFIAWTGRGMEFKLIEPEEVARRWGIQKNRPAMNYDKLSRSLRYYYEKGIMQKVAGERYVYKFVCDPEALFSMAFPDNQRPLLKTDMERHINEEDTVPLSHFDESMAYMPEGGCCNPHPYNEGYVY
Outline: as §1

Sequence | binding signal (FLI1) | binding signal (ELK1) | binding signal (GABPA) | binding signal (ERG) | binding signal (ELF1) | binding signal (EHF) | binding signal (SPI1) | binding signal (SPIB) | binding signal (ELK3) | binding signal (FEV) | binding signal (ETV5) | binding signal (SPIC) | binding signal (ELF4) | binding signal (ELK4) | binding signal (ETV2) | binding signal (ELF3) | binding signal (CRX) | binding signal (ETV1)
TTGGGC | 1.03 fold enrichment (6-mer frequency, TF over GST control) | 1.07 fold enrichment (6-mer frequency, TF over GST control) | 1.01 fold enrichment (6-mer frequency, TF over GST control) | 1.07 fold enrichment (6-mer frequency, TF over GST control) | 1.03 fold enrichment (6-mer frequency, TF over GST control) | 1.1 fold enrichment (6-mer frequency, TF over GST control) | 1.2 fold enrichment (6-mer frequency, TF over GST control) | 1.1 fold enrichment (6-mer frequency, TF over GST control) | 1.21 fold enrichment (6-mer frequency, TF over GST control) | 1.13 fold enrichment (6-mer frequency, TF over GST control) | 1.12 fold enrichment (6-mer frequency, TF over GST control) | 1.07 fold enrichment (6-mer frequency, TF over GST control) | 1.1 fold enrichment (6-mer frequency, TF over GST control) | 1.05 fold enrichment (6-mer frequency, TF over GST control) | 1.15 fold enrichment (6-mer frequency, TF over GST control) | 1.18 fold enrichment (6-mer frequency, TF over GST control) | 1.03 fold enrichment (6-mer frequency, TF over GST control) | 1.13 fold enrichment (6-mer frequency, TF over GST control)
ACCTTG | 1.27 fold enrichment (6-mer frequency, TF over GST control) | 1.37 fold enrichment (6-mer frequency, TF over GST control) | 1.24 fold enrichment (6-mer frequency, TF over GST control) | 1.1 fold enrichment (6-mer frequency, TF over GST control) | 1.21 fold enrichment (6-mer frequency, TF over GST control) | 1.3 fold enrichment (6-mer frequency, TF over GST control) | 1.17 fold enrichment (6-mer frequency, TF over GST control) | 1.18 fold enrichment (6-mer frequency, TF over GST control) | 1.38 fold enrichment (6-mer frequency, TF over GST control) | 1.12 fold enrichment (6-mer frequency, TF over GST control) | 1.2 fold enrichment (6-mer frequency, TF over GST control) | 1.17 fold enrichment (6-mer frequency, TF over GST control) | 1.22 fold enrichment (6-mer frequency, TF over GST control) | 1.21 fold enrichment (6-mer frequency, TF over GST control) | 1.4 fold enrichment (6-mer frequency, TF over GST control) | 1.29 fold enrichment (6-mer frequency, TF over GST control) | 1.03 fold enrichment (6-mer frequency, TF over GST control) | 1.21 fold enrichment (6-mer frequency, TF over GST control)
